Rab9 prom act – activates the Rab9 promoter; Huh7 Rab9 promoter-luciferase reporter, luminescence, 24 h; Potency, µM (top dose mostly 9.22 µM), without a hit: top-dose activation, negative = inhibition, usual class: activators; 320,000 tested, 2.8% active; further: % of control where 0% means no effect; nearly all actives have a fitted effect of over 60% in size
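Steps: seed 1500 Huh7 Rab9-luc cells per well, rest 2 h at 37 °C; add compound in DMSO; incubate 24 h; add luciferase reagent, 10 min ambient; read luminescence.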
NPC1 prom act – activators of NPC1 promoter; Huh7 NPC1 promoter luciferase reporter, 24 h; 320,000 tested, 2.4% active; AID 485313; Potency, µM (series often up to 9.22 µM), without a hit: at the top dose activation, hits mostly activators; further: % of control where 0% means no effect; nearly all actives have a fitted effect of over 60% in size
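Compounds in DMSO were transferred onto Huh7 NPC1-luciferase reporter cells pre-incubated 2 h; after 24 h at 37 °C, Amplite reagent was dispensed and luminescence recorded 10 min later.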
ELG1 genotox – genotoxicity induction in ELG1-luciferase HEK293T cells. Potency, µM (series often up to 46 µM), inactives show at the highest dose activity change, positive = activation, usual class: activators. HEK293T ELG1-luciferase reporter, luminescence, 16 h. 330,000 tested, 1.3% active; further: % of control where 0% means no effect; nearly all actives have a fitted effect of over 60% in size
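ELG1-luciferase HEK293T cells, 2,000/well; compound pinned in; 16 hr, 37 °C, 5% CO2; ONE-Glo, 30 min RT; luminescence on CCD imager.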
FLuc modulator – inhibits or activates purified firefly luciferase, miR-21 counter-screen; 360,000 tested, 6.9% active; purified FLuc, Km substrates, luminescence inhibition; P08659; Potency, µM (titrated, usually from 57.5 µM), for inactives: at the top dose activity change, negative = inhibition, actives largely listed as inhibitors;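 further: plate controls were vehicle for no effect and reference inhibitor for full effect; nearly all actives have a fitted effect of over 55% in size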
Target sequence (P08659 whole entry, looked up): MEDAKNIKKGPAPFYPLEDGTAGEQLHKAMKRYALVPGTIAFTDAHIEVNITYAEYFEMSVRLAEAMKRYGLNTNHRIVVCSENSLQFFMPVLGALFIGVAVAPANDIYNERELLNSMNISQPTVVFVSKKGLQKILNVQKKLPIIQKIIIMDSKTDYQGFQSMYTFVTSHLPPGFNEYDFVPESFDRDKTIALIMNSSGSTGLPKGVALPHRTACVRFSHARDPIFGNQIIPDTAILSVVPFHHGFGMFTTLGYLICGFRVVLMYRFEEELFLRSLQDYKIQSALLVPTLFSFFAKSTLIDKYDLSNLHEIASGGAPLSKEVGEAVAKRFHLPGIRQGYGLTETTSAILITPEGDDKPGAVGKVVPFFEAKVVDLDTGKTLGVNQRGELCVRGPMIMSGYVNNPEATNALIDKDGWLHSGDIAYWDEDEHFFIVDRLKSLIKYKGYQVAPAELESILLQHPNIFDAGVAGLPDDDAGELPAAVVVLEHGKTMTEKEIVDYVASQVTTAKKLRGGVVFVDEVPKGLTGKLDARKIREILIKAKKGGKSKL
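Purified P. pyralis luciferase, 10 nM final, with Km-level 10 uM D-luciferin and 10 uM ATP in 50 mM Tris acetate pH 7.5, 10 mM Mg acetate, 0.01% Tween-20, 0.05% BSA; 6-point qHTS titration about 60 µM downward; luminescence read.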
p53 reactivator – re-activators of mutant p53. H1299 p53-A138V BP100-luciferase reporter, luminescence, 24 h. Potency, µM (top dose mostly 92.2 µM), for inactives: top-dose activity change, positive = activation, hits mostly activators. 320,000 tested, 0.063% active. AID 504706; further: % of control where 0% means no effect; nearly all actives have a fitted effect of over 45% in size
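p53-null H1299 cells stably carrying temperature-sensitive p53-A138V and a BP100-luciferase reporter were pinned with compounds (4-point, 1:5 series) and held 24 hrs at 37 deg C. Luminescence was read 10 min after detection reagent.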
SMN2 splice enh – increases expression of the SMN2 splice variant. Potency, µM (doses to about 46.1 µM), inactives show at the highest dose activity change, positive = activation, hits mostly activators. AID 1458. HEK293 SMN2-luciferase splicing reporter, luminescence, 30-36 h. 210,000 tested, 2.8% active; further: % of control where 0% means no effect; nearly all actives have a fitted effect of over 55% in size
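qHTS luciferase splicing reporter: luminescence rises when SMN2 exon 7 is included in transfected HEK293 cells. Compound exposure lasted 30-36 h at 37C, with 4.5 mM final sodium butyrate as control, followed by a ONE-Glo read.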
Numbers without * were called inactive; ? = inconclusive; . = no result given; [ ] = another dose, or the depositor's remark. This is a sample that favours compounds with a hit; in the whole collection about 7.3% have one here. The call rests on the fitted dose curve; in most records, active means well fitted curve in the direction sought with a large enough effect; inconclusive means small, poorly fitted or top-dose-only effect, or another doubt; inactive means no such curve, though single readings can be large; an effect the other way counts as inactive or inconclusive. Potency means the concentration at half of the fitted maximal effect.

SMILES	Rab9 prom act	NPC1 prom act	ELG1 genotox	FLuc modulator	p53 reactivator	SMN2 splice enh
Cc1cc2c(cc1C)N(CC(=O)N1CCCC1)C(=O)CC(c1ccccc1)=N2	18%	3%	?	13µM*	?	26%
CC(C)Oc1ccc(C(=O)Nc2ccc(C(F)(F)F)n(C)c2=O)cc1	10%	2%	3%	19µM*	?	-2%
O=C(O)/C=C/c1cn(-c2ccccc2)nc1-c1ccc2c(c1)OCCO2	-3%	-2%	4%	?	-2%	.
COc1ccc(-c2ccc(NC(=O)c3ccco3)cc2)nn1	0.1µM*	?	?	1.2µM*	-6%	.
CCN(CC)c1nc(-c2ccc(C(C)(C)C)cc2)nc2ccccc12	.	.	.	5.4µM*	.	?
COc1cc(-c2coc3cc(O[C@H]4OC(CO)C(O)C(O)C4O)c(OC)c(O)c3c2=O)cc(O)c1OC (some centres not stated)	.	.	.	.	.	20%
CN1CCN(C(=O)c2cc3sc4ccccc4c3s2)CC1	0.71µM*	0.63µM*	?	3µM*	3%	.
Cc1ccc2c(c1C)NC(=O)C21N2CCCC2C(C(=O)c2ccc3ccccc3c2)C12C(=O)Nc1ccccc12 (configuration not stated)	12%	0%	-8%	9.5µM*	19%	.
COc1cccc(-c2nc3ccc([N+](=O)[O-])cc3o2)c1	2.2µM*	?	?	1.5µM*	4%	16µM*
O=C(Cc1csc(NC(=O)Nc2ccc(Cl)cc2)n1)NCc1ccccn1	?	?	1%	1.1µM*	24%	.
CCN1CCc2nc(NC(=O)Cc3ccc4c(c3)OCCO4)sc2C1	-1%	-1%	2%	-3%	0%	-1%
CCN(CC)S(=O)(=O)c1cccc(-c2nnc(SCc3nc4ccccc4s3)o2)c1	?	14%	3%	15µM*	?	-45%
CCn1c(-c2ccc(S(=O)(=O)N3CCOCC3)cc2)csc1=Nc1ccc(C)c(Cl)c1	-25%	-22%	.	1%	.	-4%
COc1cccc(C(=O)OCC(=O)c2c[nH]c3ccccc23)c1OC	?	19%	15%	9.5µM*	?	.
COc1ccc(N2CCN(CCCNC(=O)c3nnc(Cc4ccc(F)cc4)o3)CC2)cc1	.	.	.	-15%	.	.
O=C(NC(=S)Nc1cc([N+](=O)[O-])ccc1O)c1ccc2c(c1)OCO2	0.32µM*	0.32µM*	1µM*	1.5µM*	?	.
CCCCOC(=O)c1ccc(NS(=O)(=O)c2c(C)nc3scc(C)n3c2=O)cc1	.	.	.	?	.	-42%
Cc1cc(NC(=O)c2ccc(Cl)cc2)c(C)cc1O	21%	2%	14%	24µM*	0%	.
Cc1ccccc1/C=N/N=C1/NC(=O)CCS1	1%	16%	10%	?	-5%	.
CN(C)/C=C/C(=O)c1ccc(Oc2ccccc2)cc1	1.4µM*	?	4.1µM*	4.3µM*	3%	13µM*
c1cc2cc(-c3c(-c4ccc5c(c4)OCO5)noc3-c3ccsc3)ccc2[nH]1	?	?	15%	11µM*	17%	.
O=C(O)/C=C/C(=O)NNC(=O)c1ccc(Cl)cc1Cl	14%	-3%	-6%	-18%	9%	.
O=C(CCCC(=O)OCC(=O)c1ccc(Cl)cc1)NC1CCCCC1	4%	3%	3%	12µM*	20%	.
O=[N+]([O-])c1cccnc1NCCNc1ncc(C(F)(F)F)cc1Cl	2.2µM*	3.5µM*	?	11µM*	27%	13µM*
CC1=C(C(=O)Nc2ccccc2)C(c2ccc(Br)cc2)n2nc(CCCO)nc2N1 (configuration not stated)	.	.	.	1%	.	-3%
SMILES	Rab9 prom act	NPC1 prom act	ELG1 genotox	FLuc modulator	p53 reactivator	SMN2 splice enh
CC(C)CCn1nnc2sc(-c3ccccc3)cc2c1=O	.	.	.	-13%	.	2%
O=[N+]([O-])c1ccc(Cc2nnc(-c3ccc(F)cc3)o2)cc1	1µM*	?	-4%	-11%	?	5%
CCCCn1c(CCNC(=O)c2cccs2)nc2ccccc21	29%	3.5µM*	-4%	4%[2.3 µM]	3%	9%
O=C(O)C1C2C=CC(O2)C1C(=O)NCCCn1ccnc1 (configuration not stated)	-9%	0%	3%	4%	-9%	.
COc1ccc(CCNC(=O)c2ccc3c(c2)N(Cc2c(F)cccc2Cl)C(=O)CS3)cc1OC	.	.	.	-5%	.	.
Cc1cccc(CNC(=O)CN2C(=O)CCn3nc(-c4cn(C)c5ccccc45)cc32)c1	.	.	.	-14%	.	.
CC1CCN(C(=O)c2cc(-c3ccc(Br)cc3)on2)CC1	.	.	.	4.8µM*	.	-1%
Cc1cccc(C(=O)OCCN2CCOCC2)c1	12%	14%	4%	-11%	8%	.
O=c1c2c(-c3ccccc3)csc2nc2n1CCC2	-3%	-4%	-1%	3%	-22%	8%
CCN(CC)c1ccc(/C=N/NC(=O)c2ccco2)cc1	?	?	5.8µM*	1.5µM*	?	1.6µM*
Cc1ccc(NC(=O)Cn2c(=O)nc(-c3ccccc3F)c3cc(Cl)ccc32)c(Br)c1	.	.	.	4%	.	3%
Cc1cc(NS(=O)(=O)c2ccc(NC(=O)Nc3cccc(C(F)(F)F)c3)cc2)no1	-1%	-1%	-3%	4%	7%	.
COc1ccc(NC(=O)c2c(C)oc3ccc(O)c(CN4CCN(C)CC4)c23)cc1Cl	.	.	.	-3%	.	-8%
N#C/C(=C\c1cc([N+](=O)[O-])c(N2CCOCC2)cc1N1CCOCC1)c1nc2ccccc2[nH]1	-1%	-2%	-6%	-2%	-11%	1%
COc1ccc(/C=C2\SC(=O)N(CCNC(=O)C3=COCCO3)C2=O)cc1	28%	2%	16µM*	?	?	.
O=C1c2ccccc2CN1CCSC(=S)N1CCSCC1	3.2µM*	?	14%	24µM*	?	15%
COc1ccccc1CCC(=O)Nc1ncc(C)s1	-5%[1.84 µM]	-4%	0%	-19%	6%	.
CC(C)CCn1c(=O)c2sccc2n2c(CCCC(=O)Nc3ccc(F)c(Cl)c3)nnc12	.	.	.	-17%	.	.
CCCCOc1ccc(S(N)(=O)=O)cc1	-6%	0%	1%	1%	13%	-9%
COc1cccc(/C=N/Nc2cc(N3CCOCC3)ncn2)c1O	-36%	-31%	?	8.5µM*	-27%	.
Cc1ccc(NC(=O)c2oc3ccc(S(=O)(=O)N4CCC5(CC4)OCCO5)cc3c2C)c(C)c1	.	.	.	3%	.	.
COc1cc2oc(=O)c(CC(=O)NCCc3ccccc3F)c(C)c2cc1OC	.	.	.	2%	.	3%
COc1ccc(/C=C/c2ccc3c(Br)ccc(O)c3n2)cc1	?	?	?	5.4µM*	17%	.
c1ccc(-c2ccc(C3=Nn4c(nnc4-c4cc(-c5ccccc5)n[nH]4)SC3)cc2)cc1	-10%	14%	-8%	4.8µM*	-11%	-10%
COc1cc(SSc2cc(OC)cc([N+](=O)[O-])c2N)c(N)c([N+](=O)[O-])c1	0%	-2%	-8%	8.5µM*	2%	.
